Bioassay records from PubChem BioAssay.
Rows were chosen to be rich in hits. Some 0.9% of all compounds tested hit in one or more screens of this group.
TR-FRET SRC-2 ct: flags TR-FRET format artefacts in PPARgamma SRC-2 recruitment agonist screen; TR-FRET artefact counter-screen; stronger effect = higher value; TR-FRET ratio at 8 µM; 200,000 compounds, 0.4% hits; in the data active means TR-FRET ratio above about 2000
PPARg SRC-1 ag: agonists of human PPARgamma SRC-1 coactivator recruitment. PPARgamma-SRC-1 coactivator recruitment biochemical assay. AID 631. activation, % at 8 µM. 200,000 compounds, 0.41% hits. P37231; in the data active means activation above about 19%
PPARg SRC-3 ag: agonists of human PPARgamma SRC-3 coactivator recruitment | biochemical PPARgamma/SRC-3 coactivator recruitment assay | activation, % at 8 µM | 200,000 compounds, 0.26% hits | AID 731; in the data active means activation above about 23%
SRC1 TRFRET art: flags TR-FRET format artefacts in PPARgamma SRC-1 recruitment agonist screen; TR-FRET ratio at 8 µM; AID 1051; 99,000 compounds, 0.34% hits; TR-FRET detection artefact counter-screen, emission ratio; stronger effect = higher value; in the data active means TR-FRET ratio above about 2300
PPARg SRC-2 ag: promotes SRC-2 coactivator recruitment by human PPARgamma; PPARgamma LBD-SRC-2 recruitment, biochemical; P37231; activation, % at 8 µM; 200,000 compounds, 0.34% hits
SRC3 TRFRET art: flags TR-FRET format artefacts in PPARgamma SRC-3 recruitment agonist screen; TR-FRET artefact counter-screen, PPARgamma/SRC-3 format; stronger effect = higher value; TR-FRET ratio at 8 µM; 99,000 compounds, 0.39% hits; in the data active means TR-FRET ratio above about 2000
PPARg SRC2 ag: human PPARgamma SRC-2 recruitment agonism, confirmation; shares compounds with PPARg SRC-3 ag; biochemical SRC-2 recruitment by PPARgamma; activation, % at 8 µM; 790 compounds, 52% hits; AID 1297
PPARg SRC1 ag: human PPARgamma SRC-1 recruitment agonism, confirmation. shares compounds with PPARg SRC-3 ag. PPARgamma–SRC-1 coactivator recruitment biochemical assay. activation, % at 8 µM. 790 compounds, 43% hits. AID 1300; in the data active means activation above about 20%
PPARg SRC3 conf: confirmation of agonists of SRC-3 recruitment by human PPARgamma. 790 compounds, 29% hits. AID 1301. biochemical PPARgamma-SRC-3 coactivator recruitment, agonist mode. activation, % at 8 µM. shares compounds with PPARg SRC-3 ag; in the data active means activation above about 24%
Numbers stand for hits; . = inactive; / = not tested or not shown. Unless noted, no stated cut-off is given here; in the data, active means activation above about 22%; inactive means the rest.

SMILES | TR-FRET SRC-2 ct | PPARg SRC-1 ag | PPARg SRC-3 ag | SRC1 TRFRET art | PPARg SRC-2 ag | SRC3 TRFRET art | PPARg SRC2 ag | PPARg SRC1 ag | PPARg SRC3 conf
COc1ccc(N2C(=O)CSC2c2ccccc2[N+](=O)[O-])cc1 (stereo not given) | . | . | . | . | . | . | / | / | /
CC(C)=C1C2CCC1C1C(=O)N(c3nc(-c4ccccc4)c(C)s3)C(=O)C21 (stereo not given) | . | . | . | . | . | . | / | / | /
O=c1c2sccc2nc(SCc2cc(=O)n3cc(Br)ccc3n2)n1Cc1ccccn1 | 2046 | 23.0 | . | 2338 | 23.1 | 2195 | . | . | .
Cc1cccc(NC(=O)CN2NS(=O)(=O)c3ccccc3C2=O)c1 | . | . | . | / | . | / | / | / | /
COc1cccc(C2C(C(=O)c3cc4cccc(OC)c4o3)=C(O)C(=O)N2c2cc(C)on2)c1OC (stereo not given) | 2236 | 33 | 45 | / | 35 | / | 41 | 28 | 26
O=C(NC(=S)Nc1ccc(Cc2ccncc2)cc1)c1ccc(F)cc1 | . | . | . | . | . | . | / | / | /
CC(=O)OCC(=O)Nc1cc(S(=O)(=O)N2CCCCCC2)ccc1Cl | . | . | . | . | . | . | / | / | /
N#Cc1ccc(N/N=C/c2ccccc2)c([N+](=O)[O-])c1 | . | . | . | . | . | . | / | / | /
CN(C)c1ccc(NC(=O)Nc2ccc3snnc3c2)cc1 | . | 22.7 | 36.3 | / | . | / | . | . | .
CCCCSc1cnn(-c2ccccc2)c(=O)c1SCCCC | 1992 | 23.6 | 44.7 | / | 27.9 | / | 39.7 | 23.6 | 25.6
CCn1c(=O)cc(SCC(=O)N2CCN(c3ccccc3F)CC2)c2ccccc21 | 2381 | 30 | 34 | / | 42 | / | 36 | 23 | 24
Cc1ccccc1S(=O)(=O)Nc1nc2ccccc2nc1N1CCOCC1 | 2102 | 26 | 34 | / | 27 | / | 43 | 37 | 28
CCOC(=O)C1CCN(C(=O)Cc2c(C(=O)O)n(C)c3ccccc23)CC1 | . | . | . | / | . | / | / | / | /
CCN1CCN(C(=O)CSc2cc(=O)n(C)c3ccccc23)CC1 | 2412 | 33.0 | . | 2968 | . | 2490 | 29.0 | . | .
COC(=O)c1sccc1NC(=O)c1cc(-c2cccc(C)c2)nc2ccccc12 | 2058 | . | . | / | 25.9 | / | . | . | .
Cc1ccc2nc3sc(C(=O)NCc4ccco4)c(N)c3cc2c1 | . | . | . | / | . | / | / | / | /
COC(=O)c1cc(Cl)c(NC(=O)c2ccc(C(C)(C)C)cc2)cc1OC | . | . | . | / | . | / | / | / | /
CC(Sc1nnc(-c2ccc(Cl)cc2Cl)n1Cc1ccccc1)C(=O)Nc1nccs1 (stereo not given) | . | 37 | . | / | . | / | . | 28 | 26
CCCC(=Nc1ccc(N)cc1)C1=C(O)C(C(=O)OC)C(C)(C)CC1=O (stereo not given) | . | . | 27 | / | . | / | . | . | .
CCn1c2c(c3cc(Br)ccc31)CCC/C2=N\O | 2351 | 34 | 61 | / | 39 | / | 45 | 30 | 29
O=C(CSc1ncnc2c1oc1ccccc12)NC1CCCCC1 | 2101 | 64 | 33 | / | 24 | / | 49 | 37 | 32
CN1c2ccsc2/C(=N/NC(=O)c2c(F)cccc2F)CS1(=O)=O | . | . | . | / | . | / | / | / | /
O=[N+]([O-])c1ccc2[nH]c(O)c(N=NC(=S)NCC3CCCO3)c2c1 (stereo not given) | . | . | . | . | . | . | / | / | /
CCn1c(=O)cc(SCC(=O)N2CCN(c3ccccn3)CC2)c2ccccc21 | 2505 | 39 | . | 3018 | 35 | 2355 | 50 | 34 | 34
Cc1ccc(-n2c(-c3cccc(C)c3)n[nH]c2=S)cc1 | 1998 | 20 | 36 | / | 32 | / | 30 | 22 | .
SMILES | TR-FRET SRC-2 ct | PPARg SRC-1 ag | PPARg SRC-3 ag | SRC1 TRFRET art | PPARg SRC-2 ag | SRC3 TRFRET art | PPARg SRC2 ag | PPARg SRC1 ag | PPARg SRC3 conf
O=C(Cc1ccccc1)NCC(=O)OCC(=O)c1ccc(Cl)c([N+](=O)[O-])c1 | . | . | . | . | . | . | / | / | /
O=C(CSc1nnnn1Cc1ccccc1)NCCc1ccccc1 | . | . | . | . | . | . | / | / | /
Cc1ccccc1NC(=O)c1c(C)nc(SCC(=O)OCc2ccccc2)c(C#N)c1-c1ccc(F)cc1 | . | . | . | . | . | . | / | / | /
COc1ccc(-n2c(=S)[nH]c3c(sc(=S)n3-c3ccccc3)c2=O)c(OC)c1 | . | . | . | . | . | . | / | / | /
Cc1ccc(OC/C(O)=C(\C#N)c2nc3ccccc3s2)cc1 | . | . | . | . | . | . | / | / | /
CC(O)c1nc2ccccc2n1CC(=O)N1CCN(c2ccccc2)CC1 (stereo not given) | . | . | . | . | . | . | / | / | /
CN(CCCNC(=O)CSc1cc(=O)n(C)c2ccc(Cl)cc12)Cc1ccccc1 | 2374 | 50.6 | 46.4 | 3259 | 57.6 | 3068 | 39.6 | 24.2 | .
Cc1sccc1C1C(C#N)=C(N)SC(N)=C1C#N | . | . | 33.5 | / | 22.1 | / | . | . | .
CCOC(=O)/C(C#N)=C\C=C1C=CN(C)C=C1 | . | 24 | . | / | 32 | / | . | . | .
COc1cccc(C2C=C(c3ccc(Br)s3)Nc3ncnn32)c1OC (stereo not given) | 2137 | 33 | . | 3079 | 27 | 2570 | 57 | 48 | 36
CCN(CC)CCn1c2ccccc2c2cnc(N)c(C#N)c21 | . | . | . | / | . | / | / | / | /
CC(=O)c1sc(NC(=O)CCCOc2ccc(Cl)cc2)nc1C | 2055 | 22 | . | . | 27 | 2343 | . | . | .
CC(C)CCNC(=O)C(CC(C)C)N(Cc1ccc2c(c1)OCO2)C(=O)c1snc(C(N)=O)c1N (stereo not given) | . | . | . | . | . | . | / | / | /
CCn1c(=O)cc(OCC(=O)N2CCCCCC2)c2ccccc21 | . | . | . | / | . | / | / | / | /
CCOC(=O)c1sc2nc(C(C)C)c3c(c2c1N)CCC3 | . | . | . | . | . | . | / | / | /
COc1ccccc1C(=O)Nc1cccnc1 | . | . | . | . | . | . | / | / | /
CNC(=S)N1N=C(c2ccc(OC)cc2)CC1c1ccc(Cl)cc1Cl (stereo not given) | 2360 | 22.1 | . | 3403 | . | 3446 | . | . | .
O=C1CN(c2ccc(Cl)cc2)C2(CCCCC2)S1 | . | . | . | . | . | . | / | / | /
CC(=O)NCCCC(=O)NN1C(=S)N(Cc2ccccc2)C(=O)C1CC(=O)Nc1cccc(C)c1 (stereo not given) | . | . | . | . | . | . | / | / | /
O=c1c2cn[nH]c2[nH]c(=S)n1-c1cccc2ccccc12 | 2219 | . | . | 2560 | 24 | 2082 | 24 | . | .
C/C(=N\NC(=O)C1CC1)c1ccccc1O | . | . | . | . | . | . | / | / | /
